Compound activity as filed in PubChem BioAssay.
A selection: hits, their analogues and other compounds. The true share with any hit is near 3.2%.
Rce1 inh: yeast Ras-converting enzyme inhibition. AID 2563. actives 0.27% (n = 290,000). yeast membranes, quenched prenylated peptide cleavage fluorescence. Q03530. calls only;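 active = fall in fluorescence gain of 50% or more versus controls, with final raw signal at or below 3038400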
Target sequence (Q03530 whole entry, looked up): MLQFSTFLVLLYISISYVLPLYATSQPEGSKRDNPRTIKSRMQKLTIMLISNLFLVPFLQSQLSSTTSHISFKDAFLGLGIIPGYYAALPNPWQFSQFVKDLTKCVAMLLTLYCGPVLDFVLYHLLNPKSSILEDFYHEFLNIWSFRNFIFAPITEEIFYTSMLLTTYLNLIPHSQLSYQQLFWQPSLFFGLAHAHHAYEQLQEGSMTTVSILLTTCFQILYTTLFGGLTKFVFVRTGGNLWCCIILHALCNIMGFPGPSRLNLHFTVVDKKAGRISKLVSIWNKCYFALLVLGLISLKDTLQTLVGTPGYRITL
CHT inh: human CHT choline transport inhibition. Q9GZV3. CHT-expressing cells, membrane potential dye, choline response; stronger effect = lower value. B-score at 10 µM. actives 0.86% (n = 310,000);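 active = B-score over 3 SD under the library average, and starting fluorescence ratio not unusually high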;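 also: choline stimulus applied at its EC90 after an EC20 pre-addition; B-score computed on integrated fluorescence ratio after choline addition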
ANO1 block: inhibitors of mouse TMEM16A calcium-activated chloride channel. Q8BHY3. HEK293 TMEM16A/YFP iodide influx fluorescence, ionomycin. normalized B-score (activity score, 25-100; higher = stronger inhibition) at 10 µM. actives 1.2% (n = 310,000). AID 588511;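 active = ratio plate-corrected score three or more library SD toward inhibition, starting fluorescence score within five deviations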;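 also: score derived from kinetic fluorescence span divided by baseline fluorescence per well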
ANO1 activ: activates or potentiates the mouse TMEM16A chloride channel; HEK293 TMEM16A/YFP-H148Q/I152L, iodide quench fluorescence; stronger effect = lower value; B-score at 10 µM; actives 0.3% (n = 340,000); AID 623877;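 active = fluorescence-ratio B-score plate-corrected deviation score at least 3 library SD below zero, with starting fluorescence score within 5 deviations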;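 also: channel opened by trigger with iodide after compound preincubation; score built on the fluorescence ratio of max minus min over baseline; more negative score means more quench and so TMEM16A activation or potentiation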
CHT allo act: allosterically activates the human high affinity choline transporter; Q9GZV3; CHT-expressing cells, membrane potential dye, choline EC20; stronger effect = higher value; LV-AA mutant CHT in HEK293 cells; B-score at 10 µM; actives 0.49% (n = 310,000); AID 488977;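 active = initial fluorescence not abnormally high and integrated response B-score, plate-corrected, over 3 SD above library mean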
Kir21 inh: Kir2.1 (mouse) channel inhibition | B-score at 10 µM | actives 0.85% (n = 310,000) | HEK293-Kir2.1, FluxOR thallium flux fluorescence; stronger effect = lower value | P35561;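 active = fluorescence ratio B-score at or below minus 3 SD of library scores, with starting-brightness B-score within 2 SD, cut at about -4.2 in these data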;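 also: channel flux triggered by added potassium and thallium sulfate stimulus; B-score of peak minus minimum fluorescence over baseline after thallium stimulus; more negative B-score means stronger Kir2.1 block with less thallium influx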
CHT activ conf: confirmation of human choline transporter (CHT) activators; shares compounds with CHT allo act; actives 91% (n = 2,500); activation, % at 10 µM; AID 504833; CHT-expressing cells, membrane potential dye fluorescence (FDSS); % of choline EC20–EC90 response window; HEK293 expressing CHT LV-AA mutant; choline added at its EC20;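 active = primary screen active, with duplicate mean activation above negative control mean plus 3 SD, cut at about 11% in these data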
HEK293 MP dye: CHT activator counter-screen hit in parental HEK293 cells | shares compounds with CHT allo act | membrane potential dye fluorescence (FDSS); measured after EC20 choline addition | ratio readout change at 10 µM, hits read low | actives 62% (n = 2,500) | AID 623908;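 active = duplicate-averaged ratio beyond 3 SD from buffer wells, up or down, though filed actives are nearly all decreases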
Hits are given with their value; i = inactive; nt = no result shown.

SMILES | Rce1 inh | CHT inh | ANO1 block | ANO1 activ | CHT allo act | Kir21 inh | CHT activ conf | HEK293 MP dye
O=C(NCc1cccnc1)/C(=C\c1ccc(-c2ccc(Cl)c(Cl)c2)o1)S(=O)(=O)c1ccccc1 | i | i | i | -6.1 | 6.7 | i | 14 | i
CC(C)COC(=O)n1ccc(C(=O)N2CCCCC2)n1 | i | i | i | i | i | i | nt | nt
CC(=NCCCn1ccnc1)c1c(C)[nH]n(-c2ccc([N+](=O)[O-])cc2)c1=O | i | i | i | i | 7.8 | i | 49 | -44
COc1ccc(Cl)cc1NC(=S)NCCO | i | i | i | i | i | i | nt | nt
COc1ccc(-c2csc3nc(C)nc(N4CCCCC4)c23)cc1OC | i | i | i | i | i | i | 26.7 | i
CC(=O)c1ccc(NC(=O)c2ccn(C(=O)OCC(C)C)n2)cc1 | i | i | i | i | i | i | 17.6 | -35.7
CCC1=Nc2ccc(Br)cc2C(c2ccccc2)N1CC(=O)OC (configuration not stated) | i | i | i | i | 11 | i | 14 | i
c1ccc(CN2CCN(CCN3CCn4c3nc3ccccc34)CC2)cc1 | i | i | i | i | i | i | 27 | i
CCOC(=O)c1c(CNc2ccncc2)n(C)c2cc(Br)c(O)cc12 | i | i | i | i | 11 | i | 52 | -51
COc1ccc(Cc2nnc(SCC(=O)NC3(C#N)CCCCC3)n2N)cc1 | i | i | i | i | i | i | nt | nt
Cc1cc(NC(=O)c2ccc(S(=O)(=O)N3CCOCC3)cc2)nc2c1c(=O)oc1ccccc12 | i | i | i | nt | i | i | nt | nt
CC(CCc1ccccc1)NC(=O)/C=C/c1ccc(Cl)cc1 (configuration not stated) | i | i | i | i | i | i | i | i
CC(C)Sc1nc(N)c2c3c(sc2n1)CN(C)CC3 | i | i | i | i | i | i | 30.9 | -43.5
CCn1cc(C(=O)OCC(=O)N(C)C2CCS(=O)(=O)C2)c(=O)c2ccc(C)nc21 (configuration not stated) | nt | i | i | i | 8.6 | i | 54 | -62
O=C(c1cc(F)ccc1F)C1CCCN(Cc2cccn2-c2ccccn2)C1 (configuration not stated) | i | i | i | i | 13 | i | 42 | i
CCOC(=O)c1c(C)n(C)c2cc(Br)c(C)cc12 | i | i | i | i | i | i | nt | nt
O=[N+]([O-])c1ccc(Cl)c(C[n+]2cccc3ccccc32)c1 | i | i | i | i | i | i | 54 | -46
COc1ccc(OCC(O)CNC(=O)c2sccc2Cl)cc1 (configuration not stated) | i | i | i | i | i | i | nt | nt
COc1ccc(CN(C)C(=O)CNC(=O)Cc2cccc3ccccc23)c(OC)c1OC | i | i | i | i | i | i | nt | nt
COc1ccc(NC(=O)CS(=O)(=O)Cc2ccccc2)c([N+](=O)[O-])c1 | i | i | i | i | i | i | nt | nt
CCn1cc(C(=O)OCC(=O)N2C(C)CCCC2C)c(=O)c2ccc(C)nc21 (configuration not stated) | i | i | i | i | i | i | 39 | -29
Cn1nnc2cc(C(=O)Nc3ccccc3)ccc21 | i | i | i | i | i | i | nt | nt
Cc1nn(CCCC(=O)NCc2ccco2)c(=O)c2nn(-c3ccccc3)c(C)c12 | i | i | i | i | i | i | nt | nt
CCNS(=O)(=O)c1cc(-c2nnc(OC)c3ccccc23)ccc1C | i | i | i | i | 7.7 | i | i | i
COc1ccc(NC(=S)N2CCCC2)c(OC)c1 | i | i | i | i | i | i | nt | nt
SMILES | Rce1 inh | CHT inh | ANO1 block | ANO1 activ | CHT allo act | Kir21 inh | CHT activ conf | HEK293 MP dye
CCN1CCN(c2nc(NCCO)c3ccccc3n2)CC1 | i | i | i | i | 8.87 | i | 75.9 | -79.1
CC1(CCC(=O)N2CCCC(N3CCN(c4ccc(F)cc4)CC3)C2)CC1 (configuration not stated) | i | i | i | i | i | i | nt | nt
COc1ccc(C)cc1N(C(=O)c1snc(C(N)=O)c1N)C(C(=O)NC1CCCC1)c1ccc(F)cc1 (configuration not stated) | i | i | i | i | i | i | nt | nt
CC1CCN(c2nc3c(c(=O)n(C)c(=O)n3C)n2Cc2ccccc2)CC1 | i | i | i | i | 6.6 | i | i | i
CN1CCc2c(sc3nc(SCC(N)=O)n(-c4ccccc4)c(=O)c23)C1 | i | i | i | i | i | i | 40 | -34
CCOC(=O)c1cc(-c2ccccc2)nc2c1c(C)nn2-c1ccccn1 | i | i | i | i | 8.6 | i | i | i
COc1ccc(NC(=O)COC(=O)c2c3c(nc4ccccc24)CCCC3)cc1Cl | i | i | i | i | i | i | 13 | i
CCOC(=O)C1CCN(c2nc(C)nc3c2oc2ccccc23)CC1 | i | i | i | i | 8.05 | i | i | i
CN1CCCC1=Nc1c2c(nc3ccccc13)N(C)CC2 | i | i | i | i | 8.9 | i | 61 | -57
CCCn1c(=O)c2ccccc2n2c(SCCNCCO)nnc12 | i | i | i | i | 9.1 | i | 57.3 | -51.5
COc1ccc(OC)c(Cc2nnc(CCC(=O)N3CCCCC3)o2)c1 | i | i | i | i | i | i | nt | nt
O=S(=O)(NC(=S)c1ccccc1)c1ccc(F)cc1 | i | i | i | i | i | i | nt | nt
CCC(C(=O)N1CCCCCC1)n1nc(C)n2c(cc3occc32)c1=O (configuration not stated) | i | i | i | i | i | i | nt | nt
Cn1c(=O)c(=O)n(C)c2cc([N+](=O)[O-])c(N3CCOCC3)cc21 | i | i | i | i | 6.5 | i | 66 | -61
O=[N+]([O-])c1ccc(OC/C=C2\Oc3ccc([N+](=O)[O-])cc3C2N2CCOCC2)cc1 (configuration not stated) | i | i | i | i | 7.46 | i | 30.1 | i
COC(=O)COc1cccc(NC(=O)C(c2ccccc2)c2ccccc2)c1 | i | i | i | i | i | i | nt | nt
Cc1cc(=O)n2c3ccccc3n(CC(O)CN3CCOCC3)c2c1C#N (configuration not stated) | i | i | i | i | i | i | nt | nt
Cc1cc(N2CCC(N(C)C3CCCC3)CC2)nc2cc(O)ccc12 | i | i | i | i | 12 | i | 31 | -73
NS(=O)(=O)c1ccc(NC(=O)NC2CC(=O)N(c3ccc4c(c3)OCCO4)C2)cc1 (configuration not stated) | i | i | i | i | i | i | nt | nt
